{"source": "PubChem BioAssay (NCI)", "note": "Several values for one entry are separate records, joined by “and”; a condition that tells them apart may be missing. Equal values may be shown once. This is part of a sample that, as a whole, favours compounds with a hit. Of some 83,000 tested, about 20% had one in any assay.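 Cells were grown in 96-well plates and exposed to the test compound at a single concentration for 48 hours; results are reported as percent growth, with values below 10 considered active.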 Unmarked numbers belong to inactive results. Activity calls are given as the source filed them."}
{"test_system": "MDA-MB-468 breast", "test": "NCI-60 one-dose screen, 48 h (100 = growth as untreated, 0 = no growth, -100 = all killed)", "settings": "10 µM unless noted"}
{"smiles": "CN(C)/C=C1\\SC(=Nc2ccc(Cl)cc2)NC1=O", "growth": "110%"}
{"smiles": "CCCCCCCCCCCCNCCCc1ccccc1", "growth": "13%"}
{"smiles": "CC(=O)c1ccc(NCC(=O)Nc2ccccn2)cc1", "growth": "106%"}
{"smiles": "CC1(c2ccc(Cl)cc2)OC(=O)CC(=O)O1", "growth": "109%"}
{"smiles": "O=C(/C=C/c1cc2ccccc2[nH]c1=O)c1ccc2c(c1)OCO2", "growth": "114%"}
{"smiles": "Cn1c(SCC(=O)c2ccc(F)cc2)nc2ccccc2c1=O", "growth": "79.4%"}
{"smiles": "COc1cc2ncnc(Nc3ccc(OCc4cccc(F)c4)c(Cl)c3)c2cc1NC(=O)C1CCCC1", "growth": "-2.53% (active)"}
{"smiles": "C#Cc1cccc(NC(=O)C2CCCCN2C(=O)CCl)c1", "note": "(stereo not given)", "growth": "-60.1% [8.25 µM] (active)"}
{"smiles": "CC1(C)CC[C@]23CC[C@]4(C)[C@H](CC[C@@H]5[C@@]6(C)CCCNC(C)(C)[C@@H]6CC[C@]54C)[C@H]2[C@H]1OC3", "growth": "-50.5% (active)"}
{"smiles": "COc1ccc(/C(=C/c2ccc3ccccc3c2)c2nn[nH]n2)cc1OC", "growth": "60.2%"}
{"smiles": "CC(=O)/C(=C\\c1c(-c2ccccc2)[nH]c2ccccc12)S(=O)(=O)c1ccccc1", "growth": "6.12% (active)"}
{"smiles": "CCN(CC)CCN1C(=O)c2c(c(C)c3c(oc4cc(OC)ccc43)c2C)C1=O", "growth": "114%"}
{"smiles": "CCOc1ccccc1C(=O)OCC(=O)Nc1cccc(S(=O)(=O)N(C)C)c1", "growth": "84.7%"}
{"smiles": "COC(=O)/C=C1/SC(=NCc2ccccc2)N(CCc2c[nH]c3ccccc23)C1=O", "growth": "81.1%"}
{"smiles": "COc1cc(C(=O)N2CCN(c3cc4c(cc3F)c(=O)c(C(=O)NO)cn4C3CC3)CC2)cc(OC)c1OC", "growth": "95.8%"}
{"smiles": "NC(=O)c1ccccc1OCC(O)CO", "note": "(stereo not given)", "growth": "95.6%"}
{"smiles": "COc1cc(OCc2cccc(-c3ccc(C(O)c4nccs4)cc3)c2C)cc(OC)c1C=O", "note": "(stereo not given)", "growth": "-36.5% (active)"}
{"smiles": "CC(C)N(CCOc1ccc(-c2nc3sccn3c2-c2ccnc(S(C)(=O)=O)n2)cc1)C(C)C", "growth": "9.31% (active)"}
{"smiles": "Cc1ccc(CNc2ccc3nc(CCC(C)C)[nH]c3c2)cc1", "growth": "78.3%"}
{"smiles": "O=C(O)COc1ccc(Cl)c(Cl)c1", "growth": "99.5%"}
{"smiles": "COc1ccc2c(CCc3ccc(Cl)cc3)c3[n+](cc2c1OC)CCc1cc2c(cc1-3)OCO2", "growth": "-11.7% (active)"}
{"smiles": "Cc1ccc(CNS(=O)(=O)/N=C2\\NC(=O)NC2=C(Cl)Cl)cc1", "growth": "1.67% (active)"}
{"smiles": "Brc1ccc(SSc2ccc(Br)cc2)cc1", "growth": "87%"}
{"smiles": "C=C(C)[C@@H]1CC[C@]2(c3nnc(-c4ccncc4)o3)CC[C@]3(C)[C@H](CC[C@@H]4[C@@]5(C)CCC(=O)NC(C)(C)[C@@H]5CC[C@]43C)[C@@H]12", "growth": "92.7%"}
{"smiles": "CCCCCCN(CCCCCC)CCCNc1nccc2ccccc12", "growth": "-6.34% (active)"}
{"smiles": "CCCCC(CC)COC(=O)C[N+](C)(C)CCOC(c1ccccc1)c1ccccc1", "note": "(stereo not given)", "growth": "-39% (active)"}
{"smiles": "NS(=O)(=O)c1cc2c(cc1Cl)NC(C(Cl)Cl)NS2(=O)=O", "note": "(stereo not given)", "growth": "101% and 108%"}
{"smiles": "CN1CC(c2ccc(Br)cc2)C(C(=O)c2ccc(Br)cc2)C12C(=O)Nc1ccccc12", "note": "(stereo not given)", "growth": "81.4%"}
{"smiles": "COc1ccc2c(c1)[nH]c(=O)c1c3cc(C)c(C)cc3cn21", "growth": "7.03% (active)"}
{"smiles": "O=C(COc1ccc(-c2nc3ccccc3[nH]2)cc1)N=Nc1c(O)[nH]c2ccccc12", "growth": "34.5%"}
{"smiles": "CC(=O)OCC(=O)[C@@]1(O)CC[C@H]2[C@@H]3CC(=C(Br)Br)C4=CC(=O)CC[C@]4(C)[C@H]3C(=O)C[C@@]21C", "growth": "79.1%"}
{"smiles": "Oc1ccc(N=Nc2ccc(N=Nc3ccccc3)cc2)cc1", "growth": "83.1%"}
{"smiles": "CN(C)c1ccc(/C=C/C(=O)c2ccc(NC(N)=O)cc2)cc1", "growth": "81%"}
{"smiles": "COc1ccc(/C=N/Nc2cc(=O)[nH]c3ccc(Cl)cc23)cc1", "growth": "78%"}
{"smiles": "O=C(Cc1ccccc1)Nc1nc(O)c(/C=C2\\C(=O)C=Cc3ccccc32)s1", "growth": "95.9%"}
{"smiles": "COCCOCCOCc1n(Cc2ccc3ccccc3n2)c2ccccc2[n+]1Cc1ccc2ccccc2n1", "growth": "-17.4% (active)"}
{"smiles": "CC1(C)C(=O)/C(=C\\c2cccnc2)C[C@]2(C)[C@H]3CC[C@@H]4[C@@H](C(=O)/C=C/c5ccncc5)CC[C@@]4(C)[C@]3(C)CC[C@@H]12", "growth": "-5.14% (active)"}
{"smiles": "Cc1ccc(C(=O)Nc2cccc(C#Cc3cccc4[nH]nc(N)c34)c2)cc1C(F)(F)F", "growth": "95.6%"}
{"smiles": "Oc1ccc([S+](c2ccc(O)cc2)c2ccc(O)cc2)cc1", "growth": "98%"}
{"smiles": "CCOC(=O)c1c(C)nc2ccccc2c1/C=C/c1ccc(OC)cc1", "growth": "20.6%"}
